HT1080 IDH1KD tx = qHTS for induction of synthetic lethality in tumor cells producing 2HG: qHTS for the HT-1080-IDH1KD cell line; HT-1080 IDH1 knockdown viability, ATP luminescence, 48 h; Potency, µM (top dose mostly 46.1 µM), for the others: at the highest dose activity, negative = toxicity, usual class: cytotoxic; hit rate 2% among 360,000; AID 686971, 2013;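 further: potency means the concentration at half of the fitted maximal effect; 0% = DMSO wells and -100% = cell-free medium wells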
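HT-1080-IDH1KD cells (IDH1 knocked down), 750/well in RPMI with 5% FBS, treated with compound 48 h at 37 degrees C. Viability by CellTiter-Glo luminescence, normalised to DMSO and no-cell wells; concentration-response curves classed.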
HepG2 tox = qHTS for Inhibitors of TGF-b: Cytotox Counterscreen | hit rate 0.76% among 410,000 | HepG2 CAGA-GFP viability, ATP luminescence, 18 h | AID 588856, 2011 | Potency, µM (titrated, usually from 46.1 µM), inactives show at the highest dose activity change, negative = cytotoxicity, most hits filed as cytotoxic; further: potency means the concentration at half of the fitted maximal effect
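HepG2 CAGA-GFP cells (1000/well, DMEM with 1% FBS) received compound, then TGF-beta at 500 pg/mL final, and were incubated 18 hours at 37 degrees C. Viability was read by CellTiter-Glo luminescence. Media-only wells were set as complete cell-killing and DMSO as no toxicity.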
HT1080NT lethal = qHTS for induction of synthetic lethality in tumor cells producing 2HG: qHTS for the HT-1080-NT fibrosarcoma cell line; HT-1080-NT fibrosarcoma viability, CellTiter-Glo ATP luminescence, 48 h; Potency, µM (titrated, usually from 46.1 µM), for inactives: at the highest dose activity, negative = less viability, hits mostly cytotoxic; hit rate 1.6% among 360,000; AID 686970, 2013;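 further: NT is the 2HG producing partner of a matched IDH1 knockdown line; potency means the concentration at half of the fitted maximal effect; 0% = DMSO-treated cells and -100% = media-only wells without cells; nearly all actives have a fitted effect of over 55% in size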
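Toxicity toward the 2HG-producing NT line was scored as %Activity, normalised to DMSO and no-cell wells, from CellTiter-Glo luminescence after 48 hours' treatment.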
Giardia kill = Small Molecules that selectively kill Giardia lamblia: qHTS | Giardia lamblia trophozoite viability | activity change, % at 7.66 µM, hits read low | hit rate 0.15% among 340,000; in the data active means activity change below about -80%; inconclusive means between about -30% and that limit;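 further: parasites exposed to compound for two days anaerobically before the ATP read; on the % scale 0 is the no-effect control and ±100 the full control effect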
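Trophozoite viability was measured as ATP-dependent luminescence, read 15-30 min after reagent addition. Before that, parasites at 100 cells/well were exposed to compounds for 48 h, anaerobically, at 37 deg C.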
IL1B secr inh = qHTS for Inhibitors of Inflammasome Signaling: IL-1-beta AlphaLISA Primary Screen; THP-1 LPS/ATP IL-1B secretion, AlphaLISA, 16 h; hits give low values; activity change, % at 57.5 µM; hit rate 4.7% among 360,000; in the data active means activity change below about -50%; inconclusive means mostly about -30% to -49%; further: on the % scale 0 is the no-effect control and ±100 the full control effect
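THP-1 cells pretreated 1 hr with compounds (up to 57.5 uM final), then stimulated with LPS (250 ng/mL final) plus ATP (1.25 mM final); secreted IL-1B measured by AlphaLISA after 16 hr, decreased signal indicating inhibition.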
TGFb inhibitor = qHTS for Inhibitors of TGF-b | HepG2 CAGA-GFP TGF-b/SMAD3 reporter, GFP fluorescence, 18 h; TGF-beta stimulated, 500 pg/mL final | Potency, µM (titrated, usually from 46.1 µM), inactives show top-dose activity, negative = inhibition, hits mostly inhibitors | hit rate 1.2% among 410,000; further: potency means the concentration at half of the fitted maximal effect; on the % scale 0 is the no-effect control and ±100 the full control effect; nearly all actives have a fitted effect of over 65% in size
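Inhibition of TGF-beta-driven CAGA-GFP reporter expression in HEPG2 cells is measured by cellular GFP fluorescence after 18 h stimulation with 500 pg/mL recombinant TGF-beta in 1% FBS medium at 37 degrees C.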
* marks the source's active call; other numbers are inactive results; ? = inconclusive; nt = no result shown. Shown are actives, neighbours in structure and some others; about 6.5% of the full set was active somewhere. Unless noted, the call rests on the fitted dose curve; in most records, active means well fitted curve in the direction sought with a large enough effect; inconclusive means small, poorly fitted or top-dose-only effect, or another doubt; inactive means no such curve, though single readings can be large; an effect the other way counts as inactive or inconclusive.

SMILES	HT1080 IDH1KD tx	HepG2 tox	HT1080NT lethal	Giardia kill	IL1B secr inh	TGFb inhibitor
Cc1[nH]n(-c2ccccc2)c(=O)c1C=Nc1cccc2cccnc12	?	-28.7%	-21.3%	-9.2	55.9	?
Cc1cc2c(SCC(=O)NC3CCCC3)ncnc2s1	19.4%	-23.6%	20.2%	?	-10.3	-23.6%
Cc1ccc(CCC(=O)Nc2cc(Cl)ccc2Cl)o1	-1.8%	-1.2%	1.3%	-22.0	-27.6	4.0%
COc1ccc(Cl)cc1N1CC(c2nc3ccccc3[nH]2)CC1=O (stereo not drawn)	2.0%	-32.0%	0.4%	-23.4	4.9	5.6%
Cc1nn(C)cc1[C@@H]1C[C@H]2CN(Cc3cccc(Cl)c3)C(=O)[C@]23CCCN13	-7.2%	1.1%	-6.7%	-25.4	-14.0	21.8%
Cc1cccc(/N=C/c2sc3ccccc3c2O)n1	-1.9%	-38.5%	2.2%	2.4	-1.8	-8.6%
CCCS(=O)(=O)c1nc(S(=O)(=O)c2ccc(C)cc2)c(NCCCOC(C)C)s1	nt	-19.5%	nt	nt	nt	nt
COc1ccccc1N1CCN(CCNC(=O)Nc2cccc(C)c2C)CC1	?	-36.1%	-13.7%	-16.9	-85.8*	3.8%
CC(C)CN(C(=O)COC(=O)c1ccc([N+](=O)[O-])s1)c1c(N)n(Cc2ccccc2)c(=O)[nH]c1=O	-0.5%	-17.3%	-4.4%	-6.6	8.6	?
COc1ccc(-c2cc(-c3nc4ccccn4c3NCc3ccccc3)ccc2OC)cc1	?	-15.4%	?	-2.5	-56.2*	?
CN(C)CCNc1ncnc2c1ncn2[C@H]1CN(Cc2ccccc2)C[C@@H](CO)O1	15.0%	-8.1%	?	nt	0.0	2.6%
O=[N+]([O-])c1ccc(-c2cnc(SC(c3ccccc3)c3ccccc3)[nH]2)cc1	20.6µM*	5.9%	23.1µM*	0.9	-52.0*	?
CC(C)[C@@H]1Cc2[nH]c(=S)[nH]c(=O)c2[C@H](C)O1	7.6%	nt	18.2%	nt	3.2	nt
CN(Cc1ccc(OC(F)F)cc1)C(=O)/C=C/c1ccc(S(=O)(=O)N2CCOCC2)cc1	-2.7%	-45.1%	2.4%	-29.5	-66.0*	-18.2%
COc1cc(-c2nc(Cn3nnc(C(=O)Nc4ccc(C)cc4C)c3C)c(C)o2)cc(OC)c1OC	nt	-6.5%	nt	nt	nt	11.7%
CCOc1ccc(CCNC(=O)c2cccc(S(=O)(=O)N3CCCC3)c2)cc1OCC	-11.7%	-5.0%	-9.4%	-13.2	15.8	-18.5%
COc1ccc(-c2coc3c(C(=O)NCc4ccco4)cccc23)c(C)c1	?	-6.9%	18.4µM*	nt	-26.1	?
O=C1N/C(=N\N=C\c2cccnc2)SC1Cc1ccc(SC(F)F)cc1 (stereo not drawn)	23.1µM*	8.9%	?	-0.1	106.9	-7.6%
Cc1ccc(NC(=O)CCN2CCN(C/C=C/c3ccccc3)CC2)cc1	-25.9%	-33.2%	-25.0%	19.2	?	11.5%
CCC(=O)Nc1cccc(C(=O)/C=C/c2ccccc2)c1	?	-94.7%	?	-22.3	-117.4*	?
c1ccc(Cn2sc(=Nc3ccccc3)nc2-c2ccccc2)cc1	nt	-21.0%	nt	-7.5	nt	-2.7%
CC(=O)C1=CCC(c2ccccc2)N(S(=O)(=O)c2ccc(Cl)cc2)C1 (stereo not drawn)	?	-13.6%	?	nt	?	?
CC(C)(C)c1ccc(Nc2n[nH]c3ccccc23)cc1	?	-39.0%	?	nt	0.0	-29.7%
CCOC(=O)C(C)NC(=O)CCc1nnc2ccc(N3CCC(C)CC3)nn12 (stereo not drawn)	-12.0%	-17.8%	-11.2%	-2.1	-97.0*	?
O=C(NCc1ccccc1)/C(=C\c1ccc([N+](=O)[O-])cc1)NC(=O)c1ccco1	3.4%	1.3%	13.0%	-4.6	2.9	-1.8%
SMILES	HT1080 IDH1KD tx	HepG2 tox	HT1080NT lethal	Giardia kill	IL1B secr inh	TGFb inhibitor
CCCCOC(=O)Nc1ccc(C(N)=O)cc1	13.7%	6.7%	2.1%	-12.8	-4.8	24.2%
CCCCN(CC)C(=O)c1ccc(-c2ccccc2)cc1	-3.4%	2.5%	6.6%	-6.3	-10.0	?
C=CC[C@@H](CC(=O)N(CCO)Cc1ccccc1)C(=O)N[C@H](COC(=O)[C@H](CC=C)CC(=O)OC(C)(C)C)Cc1c[nH]c2ccccc12	?	-1.9%	-27.0%	6.1	-58.9*	?
COc1cc2[nH]c(C(=O)N(C)C3CCS(=O)(=O)C3)cc2c(OC)c1OC (stereo not drawn)	13.0%	-3.4%	8.0%	-11.7	9.0	-10.7%
CCOc1ccc(NC(=S)N2CCCN(Cc3cccc(Cl)c3)C2)cc1	?	-8.9%	-1.4%	8.2	-60.7*	-20.6%
COc1ccc2c(c1OC)C(=O)NC(C)=C(C(=O)OC(C)(C)C)C2O (stereo not drawn)	-1.8%	1.8%	9.9%	-8.4	-63.1*	-3.0%
O=C(O)c1cccc(Nc2nc(-c3ccc([N+](=O)[O-])cc3)nc3ccccc23)c1	0.9%	7.0%	-0.1%	1.8	33.7	5.9%
C=CCn1c(C)nc2ccccc2c1=O	7.5%	-1.6%	1.4%	6.7	-0.4	-17.3%
COc1ccc(OC)c(NC(=O)Nc2cc(NC(=O)Nc3cc(OC)ccc3OC)c(C)nc2C)c1	23.1µM*	-6.0%	18.4µM*	0.0	55.8	16.8%
Cc1nc(NCc2cccnc2)c2c3c(sc2n1)CCCC3	-13.3%	-16.2%	-13.7%	11.0	-20.2	-5.3%
CCOc1ccc(C2c3c(-c4ccc(C)cc4)n[nH]c3C(=O)N2c2ccc(Cl)cc2)cc1 (stereo not drawn)	nt	12.6µM*	nt	nt	nt	4.47µM*
COc1cc(/C=C/C(=O)c2c(O)cc(C)oc2=O)cc(OC)c1O	?	-2.4%	?	-13.7	-55.2*	14.2%
Cc1ccc(N(C(=O)c2snc(C(N)=O)c2N)C(C(=O)NCc2ccccc2)c2ccncc2)c(C)c1 (stereo not drawn)	-21.1%	0.7%	-28.8%	-26.4	-51.0*	19.5%
COc1ccc2c(CC(=O)OCC(=O)Nc3ccc(C)cc3)coc2c1	-2.3%	1.9%	23.4%	3.9	24.1	2.2%
Cc1cccc(C(=O)N/N=C/c2cc(Br)c(Br)o2)c1	0.2%	-32.0%	-21.8%	-29.5	-55.4*	0.0%
O=C(CSc1nnc(CNC(=O)c2ccccc2)o1)NCc1ccccc1	2.4%	0.0%	23.4%	-12.1	17.9	-4.5%
CC(=O)Nc1ccc(S(=O)(=O)Nc2cccc(-c3ccc(N4CCC(C)CC4)nn3)c2)cc1	nt	-36.4%	nt	nt	nt	?
Cc1ccc(OCC(=O)N(Cc2ccc(N(C)C)cc2)C2CCS(=O)(=O)C2)cc1C (stereo not drawn)	-3.3%	-18.4%	0.0%	2.6	-71.8*	9.8%
